The nature of this test: High Content Assay for Compounds that inhibit the Assembly of the Perinucleolar Compartment: DNA Intercalation/PicoGreen Displacement Assay. The settings on record: fluorescence (intercalation counter-screen); series mostly up to 57.1 µM. An excerpt: High Content Assay for Compounds that inhibit the Assembly of the Perinucleolar Compartment
NIH Chemical Genomics Center [NCGC]
NIH Molecular Libraries Probe Centers Network [MLPCN]
Assay Submitter (PI): Sui Huang, Northwestern University, Feinberg School of Medicine, Cell and Molecular Biology, Chicago, Illinois.
The perinucleolar compartment (PNC) is a non-membrane-bound nuclear subdomain that is associated with but structurally distinct from the nucleolus. The PNC is a heritable trait, in which the number of PNCs per cell in daughter cells often mimics that of their mother cells. The PNC is heterogeneous in shape, is stable through interphase, disassembles during mitosis, and reassembles in early G1. […]
Therefore, we conducted a DNA intercalation/displacement assay on the lead candidates in order to exclude compounds with this mechanism of action. […] Compounds which displace the dye will decrease fluorescence intensity and were considered DNA intercalators/displacers. In order to rule out potential fluorescence artifacts, a measurement of compound plus DNA only was also calculated. […]
4. A baseline signal was measured using an Envision PMT based plate reader using a 488 nm excitation filter and a 520 nm emission filter. […]
6. Plates were incubated at 37 C for 10 minutes prior to being read on the envision plate reader. […]
Background: The purpose of a counterscreen is to sort out artefacts and off-target activity.

Records with an inconclusive call do not appear. The source made the active and inactive calls. The call rests on the fitted dose curve; in most records, active means well fitted inhibition curve with a large enough effect; inconclusive means small, poorly fitted or top-dose-only effect, or effect the other way; inactive means no such curve, though single readings can be large or run the other way.

With `CCC(=NCc1cc(OC)cc(OC)c1)c1c(O)n(C)c(=O)n(C)c1=O`, the result was inactive. The same measure for `Cc1c2ccncc2c(C)c2c1[nH]c1ccccc12`: “inactive”.

Source of the values: PubChem BioAssay AID2734 (National Center for Advancing Translational Sciences (NCATS), 2010).
